Structures are written as SMILES. Results filed as inconclusive are left out. A call without a number means that no potency is given here. Activity calls are given as the source filed them. The call rests on the fitted dose curve; in most records, active means well fitted activation curve with a large enough effect in the repeat runs; inconclusive means weak or mixed curves; inactive means no such curve, though single readings can be large or run the other way.
Potency means the concentration at half of the fitted maximal effect.

Sequence of Nuclear receptor subfamily 1 group I member 3 (Homo sapiens) (Q14994 whole entry, looked up): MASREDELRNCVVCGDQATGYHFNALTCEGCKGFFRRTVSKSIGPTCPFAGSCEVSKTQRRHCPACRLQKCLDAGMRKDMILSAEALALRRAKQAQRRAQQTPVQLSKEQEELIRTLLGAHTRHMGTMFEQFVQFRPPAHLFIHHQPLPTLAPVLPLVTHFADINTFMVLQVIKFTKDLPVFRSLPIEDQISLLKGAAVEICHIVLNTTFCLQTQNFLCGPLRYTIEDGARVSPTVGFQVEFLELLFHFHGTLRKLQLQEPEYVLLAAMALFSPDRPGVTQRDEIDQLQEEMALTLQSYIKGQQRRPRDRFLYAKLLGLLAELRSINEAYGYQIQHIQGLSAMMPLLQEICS

This test addresses Nuclear receptor subfamily 1 group I member 3 (Homo sapiens) (UniProt Q14994). Description: qHTS assay to identify small molecule agonists of the constitutive androstane receptor (CAR) signaling pathway (AID 1224839). Further: nearly all actives have a fitted effect of over 15% in size.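 On activation: HepG2 cells stably carrying human CAR and a CYP2B6 luciferase reporter.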 Conditions: HepG2 hCAR CYP2B6-luciferase, agonist mode, 24 h; series mostly up to 42.5 µM. From the text: National Center for Advancing Translational Sciences [NCATS] NIH Chemical Genomics Center [NCGC] U.S. Environmental Protection Agency [EPA] National Institutes of Environmental Health Sciences [NIEHS] National Toxicology Program [NTP] Assay overview: The constitutive androstane receptor (CAR) is a nuclear receptor which regulates multiple drug metabolizing enzymes (DMEs) and transporters. Activating CAR will generally increase the transcription and subsequent translation of CYP2B6 and CYP3A4. These two DMEs represent about 50% of the drug metabolizing potential in the body. […] Recently, there have also been studies performed indicating CARs role in energy metabolism and cancer therapy. Therefore, inducing CARs activity could have a potential effect on diabetes and cancer. Identifying environmental toxins and compounds which modulate CAR, through the use of the Tox21 10K compound collection, will be an important step in determining the toxicity and potential therapeutic effects these factors will have on the human body.
Assay Protocol Summary: A double-stable (hCAR and CYP2B6-2.2kb) transfected cell line, derived from human hepatoma (HepG2) cells, was utilized for the duration of the quantitative high-throughput screens. The HepG2-CYP2B6-hCAR cells suspended in DMEM culture medium supplemented with 10% FBS, 5 ug/mL blasticidin, 0.5 mg/mL geneticin, 100 U/mL penicillin and 100 ug/mL streptomycin were dispensed at 2500 cells/4 uL/well in 1536-well white solid bottom plates using a Multidrop Combi. After the assay plates were incubated at 37 C/5% CO2 for 4 hrs, 23 nL of compounds at 15 concentrations (from 5-48 columns) or positive control (from 1 to 4 columns) were transferred to the assay plates using a Pintool station. One uL of PK11195, was added using a Flying Reagent Dispenser to generate a final concentration of 0.75 uM PK11195 inside each well. After a 24 hr incubation period at 37 C/5% CO2, four uL of ONE-Glo reagent was added into the assay plates using a Flying Reagent Dispenser. After a 30 min incubation period at room temperature, the luminescence intensity in the assay plates was measured using a ViewLux plate reader.
A general note: Quantitative high-throughput screening tests each substance at several concentrations.
In the case of `Clc1ccc(Cn2c(CN3CCCC3)nc3ccccc32)cc1`, the Potency was 11.9 µM (active). Regarding `O=C(O)C(S)C(S)C(=O)O` (stereo not given), the Potency entry was “inactive”. Take `CCCCCCCCCCCCN1CCCCCC1=O`: the Potency is 61.1 µM (active).

On to `C[N+]1(CC2COC(c3ccccc3)(C3CCCCC3)O2)CCCCC1` (stereo not given), for which the Potency result was “inactive”.

`CCCCNc1ccc(C(=O)OCCOCCOCCOCCOCCOCCOCCOCCOCCOC)cc1`: the Potency entry was “inactive”. Take `COc1cc(Cl)ccc1Oc1ccc(Cl)cc1Cl`: the Potency is 29.8 µM (active). Regarding `CC(C)(CO)[N+](=O)[O-]`, the Potency result was “inactive”. In the case of `C=CCOc1ccccc1OCC(O)CNC(C)C` (stereo not given), the Potency entry is “inactive”. For the molecule `CCOC(=O)C(F)(F)F`, the Potency entry was “inactive”.

For the molecule `CCOc1ccc(N=Nc2ccc(/C=C/c3ccc(N=Nc4ccc(OCC)cc4)cc3S(=O)(=O)O)c(S(=O)(=O)O)c2)cc1`, the Potency result was “inactive”. For `O=C1C(O)=C(O)C(=O)C(O)=C1O`, the Potency entry was “inactive”. Take `C=CC(=O)OCCOCCOCCOCCOC(=O)C=C`: the Potency result was “inactive”. Take `CCCCCCCCCCCC(=O)OC[C@@H](O)[C@H]1OC[C@H](OCCO)[C@H]1OCCO`: the Potency result is “inactive”. For `COCCCN1CCC(NC(=O)c2cc(Cl)c(N)c3c2OCC3)CC1`, the Potency entry is “inactive”.

With `Cc1cccc(C)c1NC(=O)CN(CC(=O)O)CC(=O)O`, the Potency entry was “inactive”. Under `NCc1ccccc1Sc1ccccc1CO` stands “inactive”. Turning to `CCC(=O)O[C@]1(C(=O)CCl)[C@@H](C)C[C@H]2[C@@H]3CCC4=CC(=O)C=C[C@]4(C)[C@@]3(F)[C@@H](O)C[C@@]21C`, the Potency result was “inactive”.

Turning to `CCCCCCCCCCCCCCOS(=O)(=O)O`, the Potency result was “inactive”. On to `CC(=O)c1ccc2c(c1)N(CCCN1CCC(CCO)CC1)c1ccccc1S2`, for which the Potency entry was “inactive”.

With `CCCCC1=NC2(CCCC2)C(=O)N1Cc1ccc(-c2ccccc2-c2nn[nH]n2)cc1`, the Potency entry is “inactive”. In the case of `CN(C)CCOC(c1ccccc1)c1ccc(Br)cc1` (stereo not given), the Potency result is “inactive”. With `CC(=O)NO`, the Potency result is “inactive”. For `C[C@@H]1C[C@H]2[C@@H]3CCC4=CC(=O)C=C[C@]4(C)[C@@]3(F)[C@@H](O)C[C@]2(C)[C@@]1(O)C(=O)COC(=O)c1ccncc1` the value was “inactive”; for `O=C(NCCO[N+](=O)[O-])c1cccnc1`, “inactive”; for `OC(CN1CCC(Cc2ccc(F)cc2)CC1)c1ccc(Cl)cc1` (stereo not given), “inactive”. Consider `CNCCCN1c2ccccc2CCc2ccccc21`, for which the Potency entry was “inactive”. Consider `CN(C)c1ccc(/C=C/c2ccc([N+](=O)[O-])cc2)cc1`, for which the Potency was 0.872 µM (active). On to `CCCOC(C(=O)OC1CCN(C)CC1)(c1ccccc1)c1ccccc1`, for which the Potency entry was “inactive”.

Take `C#Cc1cccc(Nc2ncnc3cc(OCCOC)c(OCCOC)cc23)c1`: the Potency is 7.5 µM (active). On to `C=C1[C@H]2CC[C@@H]3[C@H]2C(C)(C)CCC[C@]13C`, for which the Potency result was “inactive”.

As for `CCO[Si](CCCCl)(OCC)OCC`, the Potency entry was “inactive”. For `Nc1ccc(S(=O)(=O)Nc2ccccc2)cc1`, the Potency result was “inactive”.

In the case of `COc1ccc(C)cc1[N+](=O)[O-]`, the Potency entry is “inactive”.

For `CC(C)(COC(=O)c1ccccc1)COC(=O)c1ccccc1`, the Potency result was “inactive”. `COc1cc2nc(Cl)nc(N)c2cc1OC`: the Potency result is “inactive”. For `OCCNCc1ccccc1`, the Potency result was “inactive”.

For `C=CCOC(=O)CCC1CCCCC1`, the Potency entry is “inactive”.

As to `COc1cc(C(=O)OCCCN2CCCN(CCCOC(=O)c3cc(OC)c(OC)c(OC)c3)CC2)cc(OC)c1OC`, the Potency result was “inactive”. With `CC1OC(=O)C(C)OC1=O` (stereo not given), the Potency result was “inactive”. Under `Cc1ccc(N=Nc2c(O)c(C(=O)O)cc3ccccc23)c(S(=O)(=O)O)c1` stands “inactive”.

Source of the values: PubChem BioAssay (Tox21).
